From PubChem BioAssay (NCATS)
Inconclusive results are not listed. Active and inactive are the calls of the source. The call rests on the fitted dose curve; in most records, active means well fitted curve in the direction sought with a large enough effect; inconclusive means small, poorly fitted or top-dose-only effect, or another doubt; inactive means no such curve, though single readings can be large; an effect the other way counts as inactive or inconclusive.

Columns and labels:
[1] = qHTS of pediatric cancer cell lines to identify multiple opportunities for drug repurposing: Primary screen for U-2 OS cells (AID 1347096); further: nearly all actives have a fitted effect of over 50% in size; further: potency means the concentration at half of the fitted maximal effect
Method in brief: (§1)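 Cells (500-1,000/well) in growth media were settled 5 h at 37 degrees C, then given compounds for 48 h. Viability was read as CellTiter-Glo luminescence. Primary runs used MIPE at 11 points (0.78 nM-46 µM) and NPC at 8 points (0.59 nM-46 µM); follow-ups used 11 points.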

[2] = qHTS of pediatric cancer cell lines to identify multiple opportunities for drug repurposing: Primary screen for Saos-2 cells (AID 1347097); further: nearly all actives have a fitted effect of over 40% in size; further: potency means the concentration at half of the fitted maximal effect
Method in brief: (§2)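 Plated cells (500-1,000 per well, growth media) were allowed to settle for 5 hours, treated with compound dilutions for 48 hours, then lysed with CellTiter-Glo for 15 min at room temperature before luminescence reading.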

[3] = qHTS of pediatric cancer cell lines to identify multiple opportunities for drug repurposing: Primary screen for SK-N-SH cells (AID 1347098); further: nearly all actives have a fitted effect of over 65% in size; further: potency means the concentration at half of the fitted maximal effect
Method in brief: (§3)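 Cells (500-1,000/well) rested 5 h, then received compounds for 48 h; metabolically active cells were measured by CellTiter-Glo luminescence. Final concentrations spanned up to 46 µM (MIPE, 11-point) or 0.59 nM-46 µM (NPC, 8-point) in primary screens, 11-point in follow-ups.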

[4] = qHTS of pediatric cancer cell lines to identify multiple opportunities for drug repurposing: Primary screen for NB1643 cells (AID 1347099); further: nearly all actives have a fitted effect of over 50% in size; further: potency means the concentration at half of the fitted maximal effect
Method in brief: as §2

[5] = qHTS of pediatric cancer cell lines to identify multiple opportunities for drug repurposing: Primary screen for LAN-5 cells (AID 1347100); further: potency means the concentration at half of the fitted maximal effect
Method in brief: as §1

[6] = qHTS of pediatric cancer cell lines to identify multiple opportunities for drug repurposing: Primary screen for BT-12 cells (AID 1347101); further: nearly all actives have a fitted effect of over 25% in size; further: potency means the concentration at half of the fitted maximal effect
Method in brief: as §3

[7] = qHTS of pediatric cancer cell lines to identify multiple opportunities for drug repurposing: Primary screen for Rh18 cells (AID 1347102); further: nearly all actives have a fitted effect of over 65% in size; further: potency means the concentration at half of the fitted maximal effect
Method in brief: as §1

[8] = qHTS of pediatric cancer cell lines to identify multiple opportunities for drug repurposing: Primary screen for OHS-50 cells (AID 1347103); further: nearly all actives have a fitted effect of over 40% in size; further: potency means the concentration at half of the fitted maximal effect
Method in brief: as §3

[9] = qHTS of pediatric cancer cell lines to identify multiple opportunities for drug repurposing: Primary screen for RD cells (AID 1347104); further: nearly all actives have a fitted effect of over 55% in size; further: potency means the concentration at half of the fitted maximal effect
Method in brief: as §2

[10] = qHTS of pediatric cancer cell lines to identify multiple opportunities for drug repurposing: Primary screen for control Hh wild type fibroblast cells (AID 1347106); further: nearly all actives have a fitted effect of over 55% in size; further: potency means the concentration at half of the fitted maximal effect
Method in brief: as §1

[11] = qHTS of pediatric cancer cell lines to identify multiple opportunities for drug repurposing: Primary screen for Rh30 cells (AID 1347107); further: series mostly up to about 46 µM; nearly all actives have a fitted effect of over 75% in size
Method in brief: as §1

[12] = qHTS of pediatric cancer cell lines to identify multiple opportunities for drug repurposing: Primary screen for Rh41 cells (AID 1347108); further: nearly all actives have a fitted effect of over 70% in size; further: potency means the concentration at half of the fitted maximal effect
Method in brief: as §2

[13] = qHTS of pediatric cancer cell lines to identify multiple opportunities for drug repurposing: Primary screen for MG 63 (6-TG R) cells (AID 1347105); further: nearly all actives have a fitted effect of over 50% in size; further: potency means the concentration at half of the fitted maximal effect
Method in brief: as §2

[14] = qHTS of pediatric cancer cell lines to identify multiple opportunities for drug repurposing: Confirmatory screen for NB1643 cells (AID 1347109); further: nearly all actives have a fitted effect of over 45% in size; further: potency means the concentration at half of the fitted maximal effect
Method in brief: as §1

[15] = qHTS of pediatric cancer cell lines to identify multiple opportunities for drug repurposing: Confirmatory screen for A673 cells (AID 1347110);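 further: cells exposed to compound for 48 h before the viability read; nearly all actives have a fitted effect of over 65% in size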; further: potency means the concentration at half of the fitted maximal effect
Method in brief: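 A673 cells at 500-1,000 cells/well were dosed 5 h after plating, in dilution series up to 46 uM final; primary runs used 8 or 11 points and confirmatory runs used 11 points. Viability was read by CellTiter-Glo luminescence after 48 h, against DMSO and 2.3 uM bortezomib controls.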

[16] = qHTS of pediatric cancer cell lines to identify multiple opportunities for drug repurposing: Confirmatory screen for SK-N-MC cells (AID 1347111);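 further: potency means the concentration at half of the fitted maximal effect; cells exposed to compound for 48 h before the readout; nearly all actives have a fitted effect of over 70% in size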
Method in brief: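 Metabolically active cells were quantified by ATP-dependent luminescence (CellTiter-Glo, 15 min at room temperature) following 48 h treatment. Cells had been plated at 500-1,000 per well and settled for 5 h beforehand.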

[17] = qHTS of pediatric cancer cell lines to identify multiple opportunities for drug repurposing: Confirmatory screen for LAN-5 cells (AID 1347113); further: nearly all actives have a fitted effect of over 65% in size; further: potency means the concentration at half of the fitted maximal effect
Method in brief: as §1

[18] = qHTS of pediatric cancer cell lines to identify multiple opportunities for drug repurposing: Confirmatory screen for DAOY cells (AID 1347114); further: nearly all actives have a fitted effect of over 65% in size; further: potency means the concentration at half of the fitted maximal effect
Method in brief: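 Viability measured as metabolically active cells via CellTiter-Glo luminescence following 48 hours of compound exposure, 11-point dilutions in confirmatory testing. 500-1,000 cells/well plated 5 hours before dosing; controls were DMSO and 2.3 µM bortezomib.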

[19] = qHTS of pediatric cancer cell lines to identify multiple opportunities for drug repurposing: Confirmatory screen for NB-EBc1 cells (AID 1347115);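 further: potency means the concentration at half of the fitted maximal effect; cells exposed to compound for 48 h before the viability read; nearly all actives have a fitted effect of over 45% in size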
Method in brief: as §1

Measured: Potency

O=C1CC2(CCCC2)CC(=O)N1CCNCC1COc2ccccc2O1 (stereo not drawn)
not listed: [13] | [14] | [15] | [16] | [17] | [18] | [19]
inactive: all other assays above

OC1(c2ccc(Cl)cc2)CCNCC1
not listed: [13] | [14] | [15] | [16] | [17] | [18] | [19]
inactive: all other assays above

c1ccc2occc2c1
inactive: [1] | [4] | [5] | [6] | [8] | [9] | [13] | [10] | [11]

Cc1cc(OCCOCC[N+](C)(C)Cc2ccccc2)ccc1C(C)(C)CC(C)(C)C
active: [2] 13.3 µM | [3] 34.4 µM | [5] 21.1 µM | [6] 6.17 µM | [7] 10.6 µM | [9] 18.8 µM | [14] 8.27 µM | [15] 1.04 µM | [16] 2.61 µM | [17] 9.27 µM | [18] 11.7 µM | [19] 16.5 µM
inactive: [4]

O=C(c1cc(O)c(O)c(O)c1)c1ccc(O)c(O)c1O
inactive: [7] | [9] | [13] | [10] | [12]
active: [2] 26.6 µM | [8] 24.6 µM

CCCCCOc1ccccc1/C(=C\SC)n1ccnc1
inactive: [1] | [3] | [5] | [13] | [11]

CC(C)=CCNc1ncnc2c1ncn2[C@@H]1O[C@H](CO)[C@@H](O)[C@H]1O
active: [1] 21.1 µM | [3] 5.45 µM | [4] 5.31 µM | [5] 5.96 µM | [7] 2.66 µM | [9] 13.3 µM | [10] 8.41 µM | [12] 6.68 µM

CCOC(=O)N1CCC(n2c(=O)[nH]c3cc(Cl)ccc32)CC1
inactive: [2] | [3] | [4] | [5] | [9] | [13] | [10] | [12]

CCCCCCCCCCCCCCCC[N+](C)(C)Cc1ccccc1
active: [2] 23.7 µM | [5] 21.1 µM | [6] 11 µM | [7] 11.9 µM | [8] 11 µM | [13] 26.6 µM

CC(=O)OCC(=O)[C@@]1(O)CCC2C3CCC4=CC(=O)CC[C@]4(C)C3[C@@H](O)C[C@@]21C (stereo partly drawn)
active: [15] 16.5 µM
not listed: [2] | [7] | [8] | [12] | [16] | [19]
inactive: all other assays above

COc1ccc([C@@H]2Sc3ccccc3NC(=O)[C@@H]2O)cc1
inactive: [1] | [4] | [7] | [10] | [11] | [12]

O=S(=O)(O)c1ccc2nc(-c3ccccc3)[nH]c2c1
inactive: [10]

CCOC(=O)C1=C(C)NC(C)=C(C(=O)OCC)C1c1ccccc1/C=C/C(=O)OC(C)(C)C
inactive: [10] | [11]
active: [8] 15.5 µM | [13] 26.6 µM

CCCC(=O)c1cc(O)c(O)cc1O
inactive: [1] | [4] | [6] | [9] | [13] | [11] | [12]

O=C(Nc1ccc(Cl)cc1)Nc1ccc(Cl)c(C(F)(F)F)c1
active: [2] 13.3 µM | [3] 8.64 µM | [6] 9.78 µM | [8] 5.5 µM | [9] 11.9 µM | [13] 21.1 µM

CCOC(=O)c1ccc(O)c(O)c1
inactive: [1] | [3] | [4] | [7] | [9] | [13] | [10] | [11] | [12]

CCCC(=O)O[C@]1(C(=O)CCl)[C@@H](C)C[C@H]2[C@@H]3CCC4=CC(=O)C=C[C@]4(C)[C@@]3(F)C(=O)C[C@@]21C
active: [8] 13.8 µM | [16] 14.7 µM
inactive: [1] | [3] | [4] | [7] | [13] | [10] | [14] | [15] | [17]

CCCN(CCC)C(=O)C(CCC(=O)OCCCN1CCN(CCOC(=O)Cc2c(C)n(C(=O)c3ccc(Cl)cc3)c3ccc(OC)cc23)CC1)NC(=O)c1ccccc1 (stereo not drawn)
inactive: [1] | [4] | [6] | [10] | [11] | [12]

CC(C)(C)C1CCC(CC2=C(O)c3ccccc3C(=O)C2=O)CC1 (stereo not drawn)
inactive: [1] | [7] | [10]
active: [5] 9.44 µM | [6] 24.6 µM | [8] 3.89 µM

Cc1cccc(N(C)C(=S)Oc2ccc3c(c2)C2CCC3C2)c1 (stereo not drawn)
inactive: [5] | [13] | [10] | [11] | [12]

C/C=C(/C(=C/C)c1ccc(OC(C)=O)cc1)c1ccc(OC(C)=O)cc1
inactive: [1] | [3] | [6] | [7] | [9] | [10] | [11] | [12]

Cc1c(C)c2c(c(C)c1OC(=O)CCC(=O)OCCO)CC[C@@](C)(CCC[C@H](C)CCC[C@H](C)CCCC(C)C)O2
inactive: [1] | [2] | [10] | [12]

O=C1NC2CCCCN2C12CCN(CCCN1c3ccccc3CCc3ccc(Cl)cc31)CC2 (stereo not drawn)
active: [2] 23.7 µM | [3] 27.3 µM | [6] 15.5 µM | [8] 27.6 µM
inactive: [10] | [11]

CC(NCCC(c1ccccc1)c1ccccc1)c1ccccc1 (stereo not drawn)
active: [2] 26.6 µM | [3] 27.3 µM | [6] 27.6 µM | [8] 17.4 µM
inactive: [10]

NC(=O)C1(N2CCCCC2)CCN(CCCN2c3ccccc3CCc3ccc(Cl)cc32)CC1
active: [2] 21.1 µM | [3] 13.7 µM | [6] 19.5 µM | [8] 24.6 µM

COC(=O)[C@H]1[C@H]2C[C@@H]3c4[nH]c5cc(OC)ccc5c4CCN3C[C@H]2C[C@@H](OC(=O)/C=C/c2ccc(O)c(OC)c2)[C@@H]1OC
active: [2] 16.8 µM | [3] 21.7 µM | [5] 21.1 µM

N#C/C(=C1/SC[C@@H](c2ccc(Cl)cc2Cl)S1)n1ccnc1
inactive: [1] | [7] | [13] | [10]

CC(Oc1c(Cl)cccc1Cl)C1=NCCN1 (stereo not drawn)
inactive: [1] | [2] | [5] | [6] | [7] | [9] | [13] | [10] | [11] | [12]

Cc1[nH]cnc1-c1ccc(Cl)cc1
inactive: [1] | [2] | [5] | [6] | [8] | [9] | [10] | [11] | [12]

CCN(CC)CCOc1ccc(/C(=C(\Cl)c2ccccc2)c2ccccc2)cc1
inactive: [10] | [11]
active: [2] 26.6 µM | [3] 30.7 µM | [5] 18.8 µM | [6] 15.5 µM | [8] 24.6 µM | [9] 23.7 µM

CCCCCCCCCCCCCCCCCCNC(=O)OC1CCN(C(=O)OC[C@H](COC(=O)N(Cc2cccc[n+]2CC)C(=O)c2ccccc2OC)OC)CC1
active: [2] 23.7 µM | [6] 8.71 µM | [8] 11 µM | [9] 23.7 µM
inactive: [10]

Nc1cc(C(F)(F)F)ccc1S
inactive: [5] | [10] | [11]

O=C(Nc1ccc(S(=O)(=O)N2CCOCC2)cc1)c1cc(Cl)ccc1NS(=O)(=O)c1ccc(Cl)s1
inactive: [1] | [4] | [5] | [6] | [7] | [8] | [9] | [13] | [10] | [11]

CC(=O)Oc1ccc(C2(c3ccc(OC(C)=O)cc3)Oc3ccccc3NC2=O)cc1
inactive: [7] | [11]
active: [2] 11.9 µM | [6] 19.5 µM | [13] 4.22 µM

OCc1c[nH]c2ccccc12
inactive: [8] | [10]

O=C(NO)c1ccccc1
inactive: [1] | [5] | [6] | [8] | [13] | [10] | [11]

CCN1CCN(c2cc(-c3ccc(F)cc3)c3c(n2)CCCCCC3)CC1
not listed: [2] | [8] | [14] | [15] | [16] | [17] | [18] | [19]
inactive: all other assays above

CCCCCCOC(=O)NC(=N)c1ccc(NCc2nc3cc(C(=O)N(CCC(=O)OCC)c4ccccn4)ccc3n2C)cc1
inactive: [1] | [4] | [13] | [11]

Cc1cccc(N(C)C(=S)Oc2ccc3c(c2)CCC3)c1
inactive: [1] | [4] | [5] | [7] | [9] | [13] | [10] | [11] | [12]

CCCCCC(=O)O[C@]1(C(C)=O)CC[C@H]2[C@@H]3CCC4=CC(=O)CC[C@]4(C)[C@H]3CC[C@@]21C
active: [4] 18.8 µM | [5] 26.6 µM | [6] 27.6 µM | [8] 15.5 µM
inactive: [13] | [10] | [11]

c1ccc(C(O[C@H]2CCCN(CCc3ccc4c(c3)OCO4)C2)c2ccccc2)cc1
inactive: [1] | [2] | [5] | [6] | [7] | [9] | [13] | [10] | [11] | [12]
